DAX1 inh-1 = blocks DAX1 repression of SF-1 activated StAR promoter; HEK293T StAR-luciferase reporter, SF-1/DAX-1 repression relief; inhibition, % at 6.8 µM; 370,000 compounds, 1.1% hits; AID 652010;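 active means inhibition above the mean over all tested compounds plus 3 SD, cut at about 3.6% in these data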;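 further: 0% = DAX-1 cells with DMSO and 100% = cells lacking DAX-1 with DMSO; higher inhibition means more luminescence from relief of DAX-1 repression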
hgDAF-12 ag = agonists of H. glycines DAF-12 nuclear receptor; HEK293 GAL4-hgDAF12 UAS-luciferase reporter, agonist luminescence; normalized to butyrate control; activation, % at 6.8 µM; 370,000 compounds, 1.8% hits; AID 687014;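 active means activation above a cutoff set at the mean of all screened compounds plus 3 SD, cut at about 10% in these data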;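 further: 0% = DMSO wells and 100% = sodium butyrate wells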
hcDAF12 agonist = activates DAF-12 receptor from parasite H. contortus; 370,000 compounds, 1.4% hits; HEK293 hcDAF-12 lit1-tk-luc reporter, luminescence; 0% DMSO, 100% Δ7-dafachronic acid; activation, % at 6.8 µM;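 active means activation above the mean of all tested compounds plus 3 SD, cut at about 5.5% in these data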;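 further: 100% = response to 3 µM Δ7-dafachronic acid high control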
ssDAF-12 act = S. stercoralis DAF-12 activation, primary screen; HEK293 ssDAF-12/GRIP1 lit1-tk-luc reporter, luminescence; % of 3 µM dafachronic acid response; activation, % at 6.8 µM; 370,000 compounds, 1% hits; AID 652126;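 active means activation above the mean over all tested compounds plus 3 SD, cut at about 0.9% in these data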;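 further: 0% = DMSO-only wells and 100% = 3 µM delta7-dafachronic acid wells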
DAX1 inh-2 = inhibits human nuclear receptor DAX1; P51843; 340,000 compounds, 0.99% hits; AID 504766; inhibition, % at 6.75 µM; HEK293 Gal4-DAX1 luciferase reporter, luminescence;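 active means inhibition above the mean over all tested compounds plus 3 SD, cut at about 4.2% in these data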;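 further: 0% = DAX1-transfected cells with DMSO and 100% = empty-vector control cells with DMSO; inhibition shows as a rise in luminescence from relieved DAX1 repression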
Target sequence (P51843 207-470 limits assumed): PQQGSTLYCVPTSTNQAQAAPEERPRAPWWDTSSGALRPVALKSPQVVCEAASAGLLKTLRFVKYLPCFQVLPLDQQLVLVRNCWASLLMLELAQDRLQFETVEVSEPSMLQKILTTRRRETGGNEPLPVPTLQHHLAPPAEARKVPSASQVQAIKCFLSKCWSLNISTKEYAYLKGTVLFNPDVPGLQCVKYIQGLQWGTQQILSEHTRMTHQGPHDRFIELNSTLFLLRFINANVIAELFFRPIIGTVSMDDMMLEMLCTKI
SMARCA2 act = increases SMARCA2 function in MMTV reporter cells | MG213 cells, MMTV-luciferase reporter, dexamethasone, overnight | activation, % at 9.1 µM | 370,000 compounds, 1% hits; in the data active means activation above about 7.8%;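 further: 0% = vehicle wells and 100% = reference activator wells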
SMARCA2 conf = confirmation of SMARCA2 (BRM) function activators | shares compounds with SMARCA2 act | MG213 cells, MMTV-luciferase with dexamethasone, luminescence, overnight; MG213 cells expressing E1A, Rb sequestered; DMSO wells 0%, reference activator 100% | activation, % at 9.1 µM | 3,500 compounds, 30% hits | AID 652260;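 active means activation above its plate's cutoff, the mean activation of tested wells plus 3 SD, cut at about 7.9% in these data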
GAL4-VP16 Luc = GAL4-VP16 reporter activation counter-screen | 3,500 compounds, 41% hits | activation, % at 9.1 µM | shares compounds with SMARCA2 act | HEK293 GAL4-VP16 pG5luc reporter, luciferase luminescence; scaled: DMSO wells 0%, SAHA wells 100%;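 active means activation above the solvent-only control well mean plus 3 SD, averaged across control plates, cut at about 5.2% in these data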
* marks the source's active call; other numbers are inactive results; nt = no result shown. This is a sample that favours compounds with a hit; in the whole collection about 4.8% have one here.

SMILES | DAX1 inh-1 | hgDAF-12 ag | hcDAF12 agonist | ssDAF-12 act | DAX1 inh-2 | SMARCA2 act | SMARCA2 conf | GAL4-VP16 Luc
Cn1c(CCC(=O)O)nc2cc(S(=O)(=O)N3CCCCC3)ccc21 | 1.2 | 1.3 | -2.2 | -0.8 | 1.9 | 10.9* | -0.1 | -0.4
Cc1nn(-c2ccccc2)c2sc(C(=O)NCCc3ccc(Cl)cc3)cc12 | -1.5 | 1.8 | 0.5 | -1.6 | nt | -5.9 | nt | nt
Cc1ccc2[nH]c(=O)c3cc(C(=O)N(C)Cc4ccco4)sc3c2c1 | 0.0 | 0.4 | -1.9 | -1.4 | -0.4 | 8.4* | 13.4* | -1.2
CCC(=O)N1CCc2cc(Br)c(S(=O)(=O)N3CCCC(C(=O)NC(C)(C)C)C3)cc21 (configuration not stated) | -0.2 | -3.0 | -0.3 | -1.4 | nt | -0.8 | nt | nt
Cc1ccn2c(=O)nc(SCC(=O)c3ccccc3)nc2c1 | 3.1 | 7.6 | 2.6 | 0.2 | 1.3 | 1.2 | nt | nt
CC1CCN(c2ccc(C(=O)O)cc2NS(=O)(=O)c2ccccc2[N+](=O)[O-])CC1 | -0.4 | 3.5 | -1.3 | -1.3 | nt | -1.0 | nt | nt
Cc1ccc(NC(=O)CSc2cccc[n+]2[O-])c([N+](=O)[O-])c1 | -0.4 | -2.8 | 0.8 | -1.6 | 0.9 | 8.4* | 0.3 | 0.6
COc1cccc(N2CCN(C(=O)CCn3nnc4ccccc43)CC2)c1 | -0.9 | 1.8 | -1.8 | -1.1 | nt | 9.4* | 7.3 | 1.3
CCOC(=O)Cn1nc(-c2ccc(C)cc2)c2ccccc2c1=O | 1.4 | -4.9 | -1.6 | -1.6 | -0.5 | -2.5 | nt | nt
Cc1cccc(OCC(=O)O/N=C(\N)c2ccccn2)c1C | 1.9 | 8.6 | 0.8 | -1.1 | 2.0 | 9.2* | 10.1* | 7.0*
COc1ccc(-n2c(SCC(=O)Nc3ccc(Oc4ccccc4)cc3)nnc2-c2ccco2)cc1 | -3.2 | 2.0 | -2.5 | -1.5 | nt | -7.0 | nt | nt
C/C(=N\NC(=O)c1ccc(NS(=O)(=O)c2cccs2)cc1)c1ccc(Cl)cc1 | 0.1 | 7.0 | -0.8 | -0.9 | 0.0 | 9.1* | 3.2 | -0.3
Cc1ccc(NC(=O)OC(C)CNC(=O)Oc2cccc(C)c2)cc1 (configuration not stated) | 2.4 | 7.5 | -0.3 | -1.3 | 1.6 | 11.3* | 8.0* | 4.8
NNc1ncnc2c1cnn2-c1ccccc1 | 0.2 | 2.5 | 2.1 | -0.3 | 3.7 | 3.6 | nt | nt
Cc1ccc2c(c1)C1CS(=O)(=O)N(CCc3ccccc3)CN1C2 (configuration not stated) | -1.0 | 0.5 | -1.6 | -0.8 | nt | -7.2 | nt | nt
Cc1csc(C(=O)NN)c1N(C)C | 1.3 | 1.4 | 2.4 | -1.0 | 2.1 | 9.1* | -0.7 | 1.6
CC(C)CN1C(=O)C[C@@]2(C(=O)N(C)c3ccc(NS(=O)(=O)C4CCCCC4)cc32)C1c1ccccc1 (some centres not stated) | -0.5 | -3.6 | -0.6 | -1.5 | nt | -2.0 | nt | nt
COc1ccc(C(C)=O)cc1CN1C(=O)NC2(CCCCCCC2)C1=O | 0.1 | -0.8 | -0.7 | -0.7 | 1.1 | 11.5* | -3.8 | 0.9
COc1ccc(-n2c(SCC(=O)Nc3ccc4cn[nH]c4c3)nnc2-c2ccccc2)cc1 | -1.6 | 2.7 | -1.9 | -1.7 | nt | -3.5 | nt | nt
N/C(=N\OC(=O)c1cccc(Br)c1)c1ccncc1 | 1.3 | 9.7 | 2.3 | -0.3 | 0.8 | 8.0* | 7.2 | 7.4*
COc1ccc(OC)c(/C=C/C(=O)Nc2ccc3c(c2)CCC3)c1 | -0.3 | 3.7 | -3.6 | -1.4 | -1.0 | 2.3 | nt | nt
COc1ccc(C(=O)NC(=S)NNC(=O)c2cnccn2)cc1 | 0.3 | -0.9 | 3.5 | -0.4 | 1.2 | 33.5* | -2.9 | 0.9
COc1cccc(NC(=O)CN2C(=O)NC3(CCc4ccccc43)C2=O)c1 (configuration not stated) | 1.4 | -0.7 | -0.2 | -1.7 | 0.0 | 9.0* | 0.0 | 0.3
O=C(COc1ccccc1)NCC1(N2CCCCC2)CCCCC1 | -0.4 | 1.2 | -0.2 | -1.0 | -0.7 | 9.6* | -1.9 | 0.4
CCC(OCC(O)CN1CCN(CCN2C(=O)c3cccc4cccc(c34)C2=O)CC1)c1ccccc1 (configuration not stated) | -1.5 | -7.2 | -5.2 | -2.4 | -2.7 | 9.4* | 1.5 | 4.8
SMILES | DAX1 inh-1 | hgDAF-12 ag | hcDAF12 agonist | ssDAF-12 act | DAX1 inh-2 | SMARCA2 act | SMARCA2 conf | GAL4-VP16 Luc
Cc1ccc(NNC(=O)c2c(C)noc2C)cc1Cl | 0.5 | 0.6 | -0.1 | -1.2 | -1.4 | 11.9* | -1.0 | 1.4
O=C(Nc1cccc2ncccc12)c1ccc([N+](=O)[O-])o1 | -1.2 | -1.9 | 0.7 | -0.6 | -0.9 | 15.1* | 8.4* | 1.1
CCn1c(=O)n2n(c1=O)[C@]1(C=C(C)C2)CN(Cc2ccc(OC)cc2OC)C(NC(=O)c2ccccc2)=N1 | nt | 3.0 | -1.0 | -1.1 | nt | nt | nt | nt
O=C(NC1CCCC1)[C@@H]1CCCN1C(=O)[C@@H](NS(=O)(=O)c1ccc(F)cc1F)c1ccccc1 | -0.7 | -3.5 | 0.7 | -0.8 | nt | -3.8 | nt | nt
Cn1nnc(-c2ccc(OCc3ccccc3F)cc2)n1 | 3.8* | 8.6 | 1.8 | 1.0* | 1.6 | 11.4* | 7.1 | 12.9*
CCCCCn1nnnc1C1c2ccccc2OCC(=O)N1Cc1ccco1 (configuration not stated) | 1.1 | 0.8 | -1.4 | -1.4 | nt | 10.3* | 0.4 | -0.1
O=S(=O)(c1cccc2cccnc12)N1CCC(c2cn3ccccc3n2)CC1 | -1.8 | 0.9 | 0.2 | -1.9 | nt | -3.2 | nt | nt
O=C(c1cc([N+](=O)[O-])cc([N+](=O)[O-])c1)N1CCCc2ccccc21 | -0.5 | -2.6 | -1.5 | -0.5 | -0.1 | 0.5 | nt | nt
O=[N+]([O-])c1cccc(COc2ccc(CO)cc2)c1 | 1.9 | 18.8* | 7.0* | 2.6* | nt | 9.4* | 9.1* | 12.6*
COc1ccc(S(=O)(=O)N2CCCCC2)cc1NC(=O)CN1C(=O)NC(C)(C2CC2)C1=O (configuration not stated) | -0.2 | -0.6 | -1.1 | -1.2 | 0.4 | -1.0 | nt | nt
O=C(Nc1ccccc1Cl)c1ccc([N+](=O)[O-])o1 | -1.8 | -4.5 | -2.4 | -1.6 | -1.0 | 9.0* | 17.5* | 2.6
O=C(CC(=O)c1ccncc1)c1ccccc1 | 1.4 | 5.1 | 1.7 | -0.8 | -0.2 | 2.3 | nt | nt
N#C/C(=C\c1cccnc1)c1nc2c(s1)CCCC2 | 2.7 | 10.1 | 0.7 | -0.4 | 1.9 | 8.5* | 7.5 | 16.5*
CC(C)COC(=O)c1ccc2c(c1O)C(=O)c1ccccc1C2=O | 1.4 | 5.0 | 1.5 | -0.8 | 0.8 | 8.7* | 3.5 | 4.3
CCOC(=O)c1cnc2c(C(=O)OC)cccc2c1NCc1ccco1 | 1.2 | 2.7 | -0.1 | -1.1 | 0.2 | 8.0* | 7.3 | 0.8
O=C(c1cc(COc2c(F)cccc2F)on1)N1C[C@H]2CC[C@H]1C2 | 3.5 | 11.3* | 4.0 | 0.0 | 1.3 | 10.0* | 11.2* | 11.2*
